The test system of the first assay is PPARa:RXRa (NR concentration 270 nM, RXRa partner concentration 90 nM). Nature of the assay: PBM binding z-score (relative to random genomic background probes); higher = stronger binding; sequences stand for … in GC…GCGATTGACAGCGTAGAATGAAGG
A digest of the protocol: (§1)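 Each nuclear receptor dimer, without ligand, was incubated for 1 h on custom Agilent 4×180K protein-binding microarrays. Binding was detected with antibodies against each partner (one per run), and scanned fluorescence was regression-normalized. The binding z-scores are referenced to random human genomic background probes.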
The sequence AGAACGAGGGCAATGAGTTGATAACACGGGTGGC had a PBM binding z-score of 1.28.
Regarding ACTAGCAGGCCAAGGGTCAATCAAGATTAGTCCG, the PBM binding z-score amounted to 4.64.
Still for that read-out and setting: the value for AATACAGGGTCATCGTAGGCCAGTGTACGCACAG was 5.62; that for TGTCAAAGTTCAAAGGCAACGTAAGTATCCACAC was 5.04.
TGGCCTAGGTCATTGGGCCAGTATAGTACGCATC displayed a PBM binding z-score of 3.79.
Sequence ATCGAAAGGTCGGCGAGGTGAGTATACACCGTTT registered a PBM binding z-score of 3.76.
Still for that read-out and setting: the value for CCTAGTTGGTCAAGAGGTCACACACCGGATATGA was 5.71; that for TCTGCTAGGTCAGCTGGTCAGCTAACGAGCTGCC was 1.95; that for CCGACTGGAGCAGAAAGGTTACCATACCATCCGG was 1.77.
Regarding CAAACTAGGTCACCTGAAGGTCAAAGTCCGCATG, the PBM binding z-score was 5.79.
In turn, GCCACTGGGGCATCAGCAGGTTACCATAACTTAA displayed a PBM binding z-score of 1.28.
Same read-out and setting: the value for CAGCCTAGGTCAGGGCCAATATAGGAGGAACGTT was 2.05; that for CTGAGTAGGTTATGGGGCATTCAGGCAACGGTGA was 2.8.
In the case of CGACCAAGGTCAAAGGTCAGTGAAGAGATGACGG, the PBM binding z-score worked out at 7.07.
With ACTCGTAGGACAAAGGTCAGAGCTACGCCAGTGA, the PBM binding z-score stood at 5.11.
The same measure, in the same setting: the value for GGTACGAGGGCAAGTTGATAGCAGAGTTTGATGG was 1.02.
The same measure, in the same setting: the value for CTCGAAAGGTCGTTCTCAGGTGAGTATACCAAAC was 4.56; that for AGTACAGGGTCATCGTAGGCCAGAGTACGCACAG was 5.87.
The same measure, in the same setting: the value for TCTTGTGGATCAGCAGGTTAAGAAAGCTGGCCAA was 0.761; that for TTACCAAGGTGAGCAGAGGTCGTTGATCCAACTC was 2.38; that for GCGACAGGGGCATCAGCAGGTTACCATAACTTAA was 1.33.
As for TCATATAGTTAAAAGGTGAAAGTCGGTGTGGTAA, the PBM binding z-score is 3.42.
Turning to TCGAGTAGGTTAGGGGCATTCAAAATGGCGTCGA, the PBM binding z-score is 1.38.
For TCTCGGTGGACACGAAAGGTCAGAGCTCGACATC, the PBM binding z-score came out at 3.69.
The same measure, in the same setting: in the case of TGAATGAGGTTATAAGATCAGCGAACGTTGCAAA it was 2.88; in that of GCTTGTAGATTAAGGTTAAGAAAGACTAAGCTAA, 1.32.
Same read-out and setting: the value for CGAAGTAGGTCAAGGACAGTGAATCTCCGCACGC was 5.28; that for ACTAGAAGGCCAAGTTTGGGTCACTCAAACAAAG was 1.52; that for CCTACTGGGCCACGGAAGGTCATTGATTCAGTGA was 3.5.
The same measure, in the same setting: in the case of TCTAGTAGATCAATAGAGGTTAAGAAAGTGCGCT it was 1.98.
Take AATACAGGGTCATCGTCGGCCAGAGTACGCACAG: the PBM binding z-score stood at 6.44.
Same read-out and setting: the value for TGAATGAGGTTATAAGATCAGGGATCGTTGCAAA was 2.81; that for ATAGAAAGGTCGAGGTGAGTATAGAGAAAGGGAA was 4.36.
On the same count and under the same terms, in the case of ATCTCTAGGTAAAAGTTCAGTCAATCCCGAGGAT it was 4.61.
Regarding CCTTAAGGGTCAAGGTTATAGCACGGGTGGTACG, the PBM binding z-score was 5.86.
Sequence CTCGAAAGGTCGTGCTCAGGTGAGTATACCAAAC yielded a PBM binding z-score of 4.99.
The same measure, in the same setting: in the case of ACAGACAGTTGAGTGAAGGTAACTCAGCTGGACG it was -0.127.
As for GCTGCTAGGTTAGGTTGGTCAGCTAACGGGTACG, the PBM binding z-score is -0.376.
Turning to CGTCCAAGGTCAAGGGTCAGTGAAGAGATGACGG, the PBM binding z-score turned out to be 6.46.

The next assay relates to PPARg:RXRa (NR concentration 180 nM, RXRa partner concentration 90 nM). The description is as above. In outline:
as §1
AGAACGAGGGCAATGAGTTGATAACACGGGTGGC: the PBM binding z-score amounted to 1.84.
On the same count and under the same terms, the value for ACTAGCAGGCCAAGGGTCAATCAAGATTAGTCCG was 8.14.
The same measure, in the same setting: the value for AATACAGGGTCATCGTAGGCCAGTGTACGCACAG was 6.48; that for TGTCAAAGTTCAAAGGCAACGTAAGTATCCACAC was 8; that for TGGCCTAGGTCATTGGGCCAGTATAGTACGCATC was 3.3.
Turning to ATCGAAAGGTCGGCGAGGTGAGTATACACCGTTT, the PBM binding z-score came out at 1.57.
On to CCTAGTTGGTCAAGAGGTCACACACCGGATATGA, for which the PBM binding z-score was determined as 5.69.
The same measure, in the same setting: in the case of TCTGCTAGGTCAGCTGGTCAGCTAACGAGCTGCC it was 0.828.
CCGACTGGAGCAGAAAGGTTACCATACCATCCGG gave a PBM binding z-score of 1.61.
On the same count and under the same terms, the value for CAAACTAGGTCACCTGAAGGTCAAAGTCCGCATG was 9.15.
Same read-out and setting: in the case of GCCACTGGGGCATCAGCAGGTTACCATAACTTAA it was 1.72; in that of CAGCCTAGGTCAGGGCCAATATAGGAGGAACGTT, 1.37; in that of CTGAGTAGGTTATGGGGCATTCAGGCAACGGTGA, 4.62.
On the same count and under the same terms, the value for CGACCAAGGTCAAAGGTCAGTGAAGAGATGACGG was 11.3; that for ACTCGTAGGACAAAGGTCAGAGCTACGCCAGTGA was 7.99; that for GGTACGAGGGCAAGTTGATAGCAGAGTTTGATGG was 0.722.
CTCGAAAGGTCGTTCTCAGGTGAGTATACCAAAC had a PBM binding z-score of 1.99.
In the case of AGTACAGGGTCATCGTAGGCCAGAGTACGCACAG, the PBM binding z-score is 6.41.
On the same count and under the same terms, the value for TCTTGTGGATCAGCAGGTTAAGAAAGCTGGCCAA was -0.589; that for TTACCAAGGTGAGCAGAGGTCGTTGATCCAACTC was 2.17; that for GCGACAGGGGCATCAGCAGGTTACCATAACTTAA was 0.386.
On the same count and under the same terms, the value for TCATATAGTTAAAAGGTGAAAGTCGGTGTGGTAA was 3.17.
On the same count and under the same terms, the value for TCGAGTAGGTTAGGGGCATTCAAAATGGCGTCGA was 1; that for TCTCGGTGGACACGAAAGGTCAGAGCTCGACATC was 1.16; that for TGAATGAGGTTATAAGATCAGCGAACGTTGCAAA was 1.18.
In turn, GCTTGTAGATTAAGGTTAAGAAAGACTAAGCTAA showed a PBM binding z-score of 0.216.
The same measure, in the same setting: in the case of CGAAGTAGGTCAAGGACAGTGAATCTCCGCACGC it was 8.14.
As for ACTAGAAGGCCAAGTTTGGGTCACTCAAACAAAG, the PBM binding z-score turned out to be 0.293.
Sequence CCTACTGGGCCACGGAAGGTCATTGATTCAGTGA registered a PBM binding z-score of 3.4.
Sequence TCTAGTAGATCAATAGAGGTTAAGAAAGTGCGCT registered a PBM binding z-score of 0.362.
Sequence AATACAGGGTCATCGTCGGCCAGAGTACGCACAG displayed a PBM binding z-score of 6.81.
TGAATGAGGTTATAAGATCAGGGATCGTTGCAAA showed a PBM binding z-score of 1.56.
The same measure, in the same setting: in the case of ATAGAAAGGTCGAGGTGAGTATAGAGAAAGGGAA it was 3.26.
On the same count and under the same terms, the value for ATCTCTAGGTAAAAGTTCAGTCAATCCCGAGGAT was 8.25; that for CCTTAAGGGTCAAGGTTATAGCACGGGTGGTACG was 5.81.
Take CTCGAAAGGTCGTGCTCAGGTGAGTATACCAAAC: the PBM binding z-score worked out at 2.62.
On the same count and under the same terms, in the case of ACAGACAGTTGAGTGAAGGTAACTCAGCTGGACG it was 0.557; in that of GCTGCTAGGTTAGGTTGGTCAGCTAACGGGTACG, -0.306.
Turning to CGTCCAAGGTCAAGGGTCAGTGAAGAGATGACGG, the PBM binding z-score was found to be 8.85.

For the origin of these results see the supplement of paper PMC6555819.
